Test results taken from PubChem BioAssay AID588719 (Southern Research Specialized Biocontainment Screening …, 2011).
In all, about 1,500 compounds went through this assay and about 920 (61%) were called active. How the calls were made is not given here. The set was probably picked from earlier hits. Some of the results follow. Potency and affinity values are given separately.

Assay: Vero 76 cell cytotoxicity, dose response, cytotoxicity control for VEEV inhibitor project (AID 588719)
Conditions: Vero 76 cells viability, cytotoxicity counter-screen; series mostly up to 25 µM; viability: at the top concentration

Compound	viability
Cc1ccc([C@H]2C[C@@H](O)[C@H](n3cc(COC(=O)c4ccccc4)nn3)CN2CC2CCCCC2)cc1	75.4% (inactive)
COc1ccc(CN(C)[C@H]2C[C@H]3c4[nH]c5ccccc5c4CCN3C[C@H]2[C@H](C)O)cc1	70.5% (inactive)
CCOC(=O)c1ccc(-c2ccc(/C=N/NC(=O)c3cncc(Br)c3)o2)cc1	83.8% (inactive)
CC(C)Oc1ccccc1-c1cc(C(=O)N/N=C/c2cccnc2)c2ccccc2n1	84.6% (inactive)
Cc1cc(N/N=C/c2ccc3c(c2)OCO3)nc2ccccc12	78.2% (inactive)
CC(=O)Nc1ccc(CCNC(=O)c2ccc3ccccc3c2O)cc1	86.4% (inactive)
CCCc1ccc(-c2cc(C(=O)NCCc3ccc(S(N)(=O)=O)cc3)c3ccccc3n2)cc1	85% (inactive)
CN(C)c1nc(OCCOC(=O)COc2ccc(Cl)cc2Cl)nc(N(C)C)n1	91.9% (inactive)
COc1ccc(CCNC(=O)c2cc3c(=O)n4cccc(C)c4nc3n(CCCN3CCOCC3)c2=N)cc1	88.7% (inactive)
O=C(CCNC(=O)c1ccc(Cl)cc1)NC1CCCc2ccccc21 (stereo not drawn)	73.9% (inactive)
CCOc1ccccc1N1CCN(Cc2cn[nH]c2-c2ccc(F)cc2)CC1	75.2% (inactive)
COc1cccc2sc(N(CCCN(C)C)C(=O)c3ccc(S(=O)(=O)N4CCCc5ccccc54)cc3)nc12	72.7% (inactive)
Cc1nc(SCC(=O)Nc2ccccc2Cl)c2c(C)c(C)sc2n1	98.1% (inactive)
CN(C)CC(O)COc1ccc(C(C)(C)c2ccc(OCC(O)CN(C)C)cc2)cc1 (stereo not drawn)	75.6% (inactive)
Cc1ccc(CCNc2ccc3ccccc3c2)cn1	88.9% (inactive)
CC(C)Cc1nc2oc3c(NCC(C)O)ncnc3c2c2c1CCCC2 (stereo not drawn)	91.7% (inactive)
Cc1cc(C(C)(C)C)cc(C)c1CCNC(=O)c1ccc[n+]([O-])c1	79.1% (inactive)
CCN(CC(=O)Nc1ccc(NC(C)=O)cc1)C(=O)c1cc2c(s1)CCCC2	88.5% (inactive)
CCOC(=O)Cn1c(-c2nonc2NC(=O)c2ccccc2F)nc2ccccc21	59.9% (inactive)
CCOC(=O)c1ccccc1NC(=O)CSc1nc2ccccc2c(=O)n1CCCN1CCOCC1	76% (inactive)
S=c1[nH]nc(-c2ccccn2)n1/N=C/c1ccc(-c2ccccc2Cl)o1	90.6% (inactive)
COc1ccc(CCNC(=O)c2cc3c(=O)n4ccccc4nc3n(Cc3ccco3)c2=N)cc1OC	87.9% (inactive)
CCOc1ccc(CCNC(=O)CCc2nc3ccccc3[nH]2)cc1OCC	96.8% (inactive)
COc1ccc([C@H]2C[C@H](n3cc(-c4ccc(F)cc4)nn3)[C@@H](O)CN2C(=O)C2CCCCC2)cc1	78.2% (inactive)
COc1ccc(C2c3[nH]c4ccccc4c3CCN2Cc2ccoc2)c(F)c1 (stereo not drawn)	73.6% (inactive)
Fc1ccc(C2c3[nH]c4ccccc4c3CCN2Cc2cccn2-c2ncccn2)cc1 (stereo not drawn)	71.8% (inactive)

Compound	viability
O=C(CCNC(=O)c1ccc(Br)cc1)NC1CCCc2ccccc21 (stereo not drawn)	76.6% (inactive)
CN1CCC(N(C)S(=O)(=O)c2ccc(NC(=O)COc3ccc(Cl)cc3)cc2)CC1	76.2% (inactive)
CCN1CCN(c2sc(S(C)(=O)=O)nc2S(=O)(=O)c2ccc(C)cc2)CC1	72% (inactive)
O=C1[C@H]2[C@@H](c3ccccc3)N[C@]3(CCCN(Cc4ccc(Br)cc4)C3=O)[C@H]2C(=O)N1Cc1ccccc1	71% (inactive)
CCOC(=O)NC(C(Cl)(Cl)Cl)S(=O)(=O)c1ccccc1 (stereo not drawn)	93.7% (inactive)
Nc1ccc2nc(-c3cccc(-c4nc5ccc(N)cc5[nH]4)c3)[nH]c2c1	97.4% (inactive)
O=C(COC(=O)Cc1ccc(S(=O)(=O)N2CCOCC2)s1)Nc1ccccc1Cl	93.2% (inactive)
O=C(COC(=O)c1ccc(Br)o1)Nc1cccc(S(=O)(=O)N2CCOCC2)c1	102% (inactive)
CC1(C)CC2(OC2c2ccccc2[N+](=O)[O-])C(=O)c2ccccc21 (stereo not drawn)	84% (inactive)
[O-][n+]1c(/C=C/c2ccccc2)ccc2ccccc21	70.4% (inactive)
CCOC(=O)C(=Cc1ccc(-c2ccsc2C(=O)OC)o1)C(=O)OCC	77.6% (inactive)
CCOC(=O)C(=Cc1ccc(-n2ccnc2)cc1)C(=O)OCC	70.7% (inactive)
O=C(O)C1CCN(C(=O)c2cc(F)cc3c2OCOC3)CC1	93% (inactive)
O=C(O)C1CC=CCC1C(=O)Nc1ccc(S(=O)(=O)N2CCCc3ccccc32)cc1 (stereo not drawn)	83.6% (inactive)
Cc1ccc2c(c1)CCCN2S(=O)(=O)c1cccc(C(=O)Nc2ccccc2C(=O)O)c1	76.5% (inactive)
Cc1cc2c(c(/C=C/C(=O)c3ccccc3)c1)OC1(C=C2)Oc2ccccc2C(=O)N1C (stereo not drawn)	73.6% (inactive)
CN(C)CCNC(=O)c1onc(CSc2ccc(F)c(F)c2)c1C(=O)NCCN(C)C	87.3% (inactive)
O=C(Oc1ccc2ccccc2c1Cl)N1CCCC1	81.7% (inactive)
C=CCn1c(SCC(=O)NC23CC4CC(CC(C4)C2)C3)nc(O)cc1=O	99.3% (inactive)
O=C(NCc1cccnc1)c1ccc(NS(=O)(=O)c2cccc([N+](=O)[O-])c2)cc1	102% (inactive)
Fc1ccccc1CSc1ncnc2c1ncn2C1CCCO1 (stereo not drawn)	71.9% (inactive)
N#C/C(=C\c1c(Oc2ccccc2Cl)nc2ccccn2c1=O)C(=O)NC1CCS(=O)(=O)C1 (stereo not drawn)	96.4% (inactive)
COc1cccc2c1C(=O)c1c(O)c3c(c(O)c1C2=O)C[C@@](O)(C(=O)CO)C[C@@H]3OC1CC(N)C(O)C(C)O1 (stereo partly drawn)	55.7% (inactive)
Cc1cccc(CS(=O)(=O)c2ncc(Cl)c(C(=O)Nc3ccc(F)cc3)n2)c1	91.9% (inactive)
c1ccc2c3c([nH]c2c1)C1(CCNCC1)NCC3	84.9% (inactive)
CC[C@@H](C)[C@H](NC(=O)OC(C)(C)C)c1nnc(S(=O)(=O)Cc2cc(C)ccc2C)o1	78.4% (inactive)

Compound	viability
CC(=O)Nc1nnc(SCC(=O)c2ccc3c(c2)Cc2ccccc2-3)s1	83.6% (inactive)
CCC(=O)Nc1nnc(SCC(=O)c2ccc3c(c2)Cc2ccccc2-3)s1	88.4% (inactive)
CCOC(=O)c1c[nH]n2c(=O)cc(C)nc12	99.5% (inactive)
Cc1cc(C)n(-c2nc(N(c3ccccc3)c3ccccc3)nc(-n3nc(C)cc3C)n2)n1	89.2% (inactive)
O=C(CCS(=O)(=O)c1ccccc1)Nc1nnc(C(F)(F)F)s1	80.7% (inactive)
Cc1ccc(CSCC(=O)Nc2ccccc2C(=O)O)cc1	71.7% (inactive)
C/C=C/c1cc(CN2CCN(c3ccccc3)CC2)c(O)c(OC)c1	85.8% (inactive)
CC(C)CCn1nnnc1CN1CCN(c2ccccc2)CC1	103% (inactive)
CC(=O)OCC1CC(COC(C)=O)C(COC(C)=O)CC1COC(C)=O (stereo not drawn)	93.2% (inactive)
S=c1[nH]nc(-c2cccc(Cl)c2)n1/N=C/c1ccc(-c2ccccc2Br)o1	95.2% (inactive)
CCN1CCC(CNCc2cn(-c3ccc(OC)cc3)nc2-c2ccccc2Cl)C1 (stereo not drawn)	97.9% (inactive)
Nc1ncnc(N2CCOCC2)n1	94.5% (inactive)
O=C(COC(=O)c1ccc(O)cc1O)Nc1ccc2ccccc2c1	93% (inactive)
CCOC(=O)C1(CCC(=O)OCc2ccccc2)CCCCC1=O (stereo not drawn)	97.2% (inactive)
CCC(CC)N1CCN(Cc2nc3ccc([N+](=O)[O-])cc3c(=O)n2-c2ccccc2F)CC1	77% (inactive)
OCCCNc1cc(-c2ccccc2)nc2cc(-c3ccc(F)cc3)nn12	73.2% (inactive)
Cc1ccc(C)c(C2=NNC(=O)CC2)c1	93.6% (inactive)
COc1cc2nc(N3CCNCC3)nc(N)c2cc1OC	76.1% (inactive)
Cc1cccc(C(=O)OCC(=O)N2CCN(C(=O)c3ccco3)CC2)c1O	96.5% (inactive)
CC(C)Oc1ccc(C(=O)CCN2CCOCC2)cc1	92.7% (inactive)
COc1ccc(C(C)=NOC(=O)c2c(-c3ccccc3Cl)noc2C)cc1CN1CCOCC1	87.8% (inactive)
OCC[n+]1c2ccccc2nc2ccc(N3CCOCC3)cc21	97.1% (inactive)
Cc1c(C(O)CN2CCN(Cc3ccc4c(c3)OCO4)CC2)c2ccccc2n1C (stereo not drawn)	87.2% (inactive)
Brc1ccc2[nH]c3c(c2c1)CCC3	83.3% (inactive)
Cc1onc(-c2ccccc2)c1C(=O)NCc1ccc(F)cc1	85.7% (inactive)
Cc1ccc(C)c(CN2CCC(CNC(=O)Nc3ccc(Br)cc3F)CC2)c1	80.7% (inactive)

Compound	viability
O=C1c2cc([N+](=O)[O-])cc3cc([N+](=O)[O-])cc(c23)C(=O)N1c1ccccn1	80.2% (inactive)
CC(C)Cc1ccc(CN2CCCC(NC(=O)c3cccc(-n4cnnc4)c3)C2)cc1 (stereo not drawn)	77.4% (inactive)
Nc1nc(C2CC2)c(Sc2sc(N)nc2C2CC2)s1	79.2% (inactive)
COc1ccc(C[C@H]2CN3C(=NC[C@H]3C)N2CCNC(=O)CCC2CCCCC2)cc1	93.6% (inactive)
O[C@H]1C[C@H](c2ccc(Cl)cc2)N(CC2CCCCC2)C[C@@H]1n1cc(-c2ccc(F)cc2)nn1	168% (inactive)
CCOC(=O)C1=C(NC(=S)NC(=O)c2ccccc2)c2ccccc2CC1(C)C	82.3% (inactive)
Cc1ccc(NC(=S)NNC(=S)Nc2cccc(C(F)(F)F)c2)cc1	88.9% (inactive)
Cc1sc(NC(=S)NC(=O)c2ccc(C(C)(C)C)cc2)c(C#N)c1C	71.1% (inactive)
CC(C)(C)c1ccc(C(=O)NC(=S)Nc2sc3c(c2C#N)CCC3)cc1	76.9% (inactive)
ClCCn1cnc2c(SCc3ccccc3Cl)ncnc21	60.7% (inactive)
Cc1cccc2sc(N(CCCN(C)C)C(=O)c3ccc4ncsc4c3)nc12	76.9% (inactive)
CC1SCC(NC(=O)c2ccc(Cl)cc2)CS1 (stereo not drawn)	101% (inactive)
Cc1cccc2c1NC1(CCCC1)CC2C (stereo not drawn)	90.3% (inactive)
C/C(CCC12CC3CC(CC(C3)C1)C2)=N\NC(N)=S	86.5% (inactive)
CC(=O)NNc1cc(C)nc(N)n1	90.7% (inactive)
Cc1ccc(Cc2c(-c3ccc(C)cc3)nc3c4ccccc4ccn23)cc1	96.1% (inactive)
COCCn1c(SC(C)C(=O)Nc2ncc(Cl)cc2Cl)nc2ccccc21 (stereo not drawn)	91.7% (inactive)
Cc1cc(SC(C)C(=O)Nc2ncc(Cl)cc2Cl)nc2ccccc12 (stereo not drawn)	79.2% (inactive)
O=C(CCCCN1CCCCC1)c1ccc2c(c1)Cc1ccccc1-2	76.1% (inactive)
CCOC(=O)c1ccc(NC(=S)N(CCN(C)C)Cc2cccs2)cc1	74.1% (inactive)
COc1ccc(OC)c(Nc2nc(NCCC(C)C)nc(N)c2[N+](=O)[O-])c1	80% (inactive)
CCc1ccccc1Nc1nc(N)nc(COC(=O)CCC(=O)c2ccc(F)cc2)n1	88.4% (inactive)
COc1ccc(Nc2ccccc2N)cc1	78.8% (inactive)
CCc1ccccc1Nc1nc(N)nc(COC(=O)c2cccn2C)n1	82.6% (inactive)
CCOC(=O)c1c(S(=O)(=O)N2CCC(C)CC2)c(C)n(C)c1C	100% (inactive)
